Records with an inconclusive call do not appear. Active and inactive are the calls of the source. The call rests on the fitted dose curve; in most records, active means well fitted cell-killing curve with a large enough effect; inconclusive means small, poorly fitted or top-dose-only effect; inactive means no such curve, though single readings can be large or run the other way. Where a SMILES comes first, the peptide text is derived from it. Bridges are numbered along the chain shown (N, C = ends). [ ]: non-standard residue; d: D form. hArg = N=C(N)NCCCC[C@H](N)C(=O)O; Mpa = O=C(O)CCS

The assay in a line: qHTS of pediatric cancer cell lines to identify multiple opportunities for drug repurposing: Primary screen for SJ-GBM2 cells (AID 1347091). Particulars: SJ-GBM2 viability, CellTiter-Glo luminescence, 48 h; series mostly up to 46 µM. The text has this: Drug repurposing or repositioning has been offered as a strategy for drug development in oncology programs. This approach has special potential for childhood cancers and other rare or orphan diseases, where the expected return on new drug development has been a disincentive to pharmaceuticals.
In this project we exploit the poly-pharmacology of drugs to discover new indications via phenotypic screening of a panel of 19 well-characterized cell lines derived from solid tumors seen in children and adolescents. The goal is to identify approved drugs with previously unrecognized anticancer properties that has the potential to reveal new mechanisms and biological processes involved in carcinogenesis or drug resistance. We employed a titration-based paradigm (quantitative high-throughput screening or qHTS), where all compounds were tested at multiple concentrations for their effect on cell viability. Concentration-response curves (CRCs) were derived directly from the primary screen, and both potency and efficacy values were used to identify compounds with robust bioactivity profiles. We screened the NIH Chemical Genomics Center (NCGC) Pharmaceutical Collection (NPC) and Mechanism Interrogation Plate (MIPE) small molecule collections of approved and investigational compounds against these cell lines; and measured metabolically active cells after 48 hours of compound treatment as a proxy for cell viability.
Assay Submitter: Nathalia J. Martinez, National Center for Advancing Translational Sciences, National Institutes of Health, Rockville, MD, USA; email: natalia.martinez@nih.gov
[1] Shen, M et al. Quantitative high-throughput phenotypic screening of pediatric cancer cell lines identifies multiple opportunities for drug repurposing. Oncotarget 2017 Dec 19;9(4):4758-4772. PMID 29435139.
The cells were obtained from University of North Carolina (UNC), Pediatric Preclinical Testing Program (PPT), and Coriell Institute (CI).
qHTS cell viability assay:
Cells were assayed in growth media at a density of 500-1,000 cells/well. Five microliters of cells were dispensed into 1,536-well, white, solid-bottom, TC-treated plates (Greiner Bio One) using a multidrop dispenser and incubated at 37 degrees C, 5% CO2, under a humidified atmosphere for 5 hours. Twenty-three nanoliters of compounds and controls (neutral control DMSO or positive control bortezomib at final concentration of 2.3 µM) were subsequently transferred by Kalypsys pintool. For primary screens, the MIPE collection was tested at 11-point dilutions (final concentrations range from 0.78 nM to 46 µM) and the NPC collection at 8-point dilutions (final concentrations range from 0.59 nM to 46 µM). Compounds tested in follow-up screens were assayed at 11-point dilutions. Cells were incubated for 48 hours, followed by addition of 3 uL of CellTiter-Glo (Promega). After a 15 min incubation at room temperature, samples were analyzed for luminescence intensity using a ViewLux High-throughput CCD imager equipped with clear filters.
As to `Cc1cc(C)nc(NS(=O)(=O)c2ccc(N)cc2)n1`, the outcome was inactive. Same read-out and setting: the result for `COc1ccc(C(=O)N2CCN(CC(=O)N3CCOCC3)CC2)cc1` reads “inactive”; that for `C[C@H]1COc2c(C3(N)CC3)c(F)cc3c(=O)c(C(=O)O)cn1c23`, “inactive”; that for `O=c1[nH]c2cc(C(F)(F)F)c(N3CCOCC3)cc2n(CP(=O)(O)O)c1=O`, “inactive”. Still for that read-out and setting: then `CN[C@@H]1[C@@H](O)[C@@H](O[C@@H]2[C@H](O)[C@H](O[C@H]3OC(CN)=CC[C@H]3N)[C@@H](N)C[C@H]2N)OCC1(C)O` (stereo not given in full), with “inactive”; and `Cc1ccc(C(C)C)c(O)c1`, with “inactive”; and `CC1(C)S[C@@H]2[C@H](NC(=O)C(C(=O)O)c3ccccc3)C(=O)N2[C@H]1C(=O)O` (stereo not given in full), with “inactive”. The same measure, in the same setting: the result for `CN1C(=O)CC(c2ccccc2)C1=O` (stereo not given) reads “inactive”; that for `Nc1ncnc(Nc2ccccc2)n1`, “inactive”. As to `C[C@]1(Cn2ccnn2)[C@H](C(=O)O)N2C(=O)C[C@H]2S1(=O)=O`, the result was inactive.

As to `CC(=O)N[C@@H](Cc1ccc(O)cc1)C(=O)O`, the result was inactive. The same measure, in the same setting: the result for `CCOC(=O)c1cccnc1` reads “inactive”; that for `NC(=O)CCCCC1CCSS1` (stereo not given), “inactive”. Consider `N[C@@H](Cc1ccc(O)cc1)C(=O)O`, for which the activity change, negative = cytotoxic is 12% [at 9.22 µM] (inactive). On to `Nc1c2c(nc3c1CCC3)CCCC2`, for which the result was inactive. Still for that read-out and setting: the result for `NC(=O)[C@@H]1CSSCCC(=O)N[C@@H](CCCCN=C(N)N)C(=O)NCC(=O)N[C@@H](CC(=O)O)C(=O)N[C@@H](Cc2c[nH]c3ccccc23)C(=O)N2CCC[C@H]2C(=O)N1` ([Mpa][hArg]GDWPC-NH2; disulfide 1-7) reads “inactive”; that for `CC(=O)OCC(=O)[C@@]1(O)CC[C@H]2[C@@H]3CCC4=CC(=O)C=C[C@]4(C)[C@@]3(F)[C@@H](O)C[C@@]21C`, “inactive”. Still for that read-out and setting: then `OC[C@@H](O)[C@@H](O)[C@H](O)[C@H](O)CO`, with “inactive”. Same read-out and setting: the result for `Cc1ccsc1/C=C/C1=NCCCN1C` reads “inactive”; that for `Cn1c(=O)c2c(ncn2CCO)n(C)c1=O`, “inactive”; that for `Cc1ncc(CO)c(CN)c1O`, “inactive”. Consider `NS(=O)(=O)c1ccc(NC(=O)CCC(=O)O)cc1`, for which the compound was classed as inactive.

With `COc1ccc(O)cc1`, the outcome was inactive. On the same count and under the same terms, the result for `C[n+]1ccccc1/C=N/O` reads “inactive”; that for `CCCCC1(COC(=O)CCC(=O)O)C(=O)N(c2ccccc2)N(c2ccccc2)C1=O`, “inactive”. `Cc1c(I)c(=O)n(-c2ccccc2)n1C`: the result was inactive. `Cc1cc(C)c(NC(=O)CN(CC(=O)O)CC(=O)O)c(C)c1Br`: the call was inactive. Same read-out and setting: the result for `CC1(c2ccccc2)OC(C(=O)O)=CC1=O` (stereo not given) reads “inactive”; that for `FC(F)(F)C(Cl)Br` (stereo not given), “inactive”; that for `C[C@@H](N)C(=O)O`, “inactive”. Still for that read-out and setting: the result for `CCN(CC)CCc1nc(-c2ccccc2)no1` reads “inactive”.

With `COc1ccc(Cc2cnc(N)nc2N)cc1OC`, the result was inactive.

On to `CCCOC(=O)c1ccc(N)cc1`, for which the call was inactive. In the case of `NC(=O)N[C@@H](CCC(=O)O)C(=O)O`, the compound was called inactive.

In the case of `Cc1cccc(Nc2ccccc2C(=O)O)c1C`, the compound was called inactive. The same measure, in the same setting: then `COc1cc(C(=O)NCCCCCC(=O)O)cc(OC)c1OC`, with “inactive”. Same read-out and setting: then `COc1ccc(C(=O)NCc2ccc(OCCN(C)C)cc2)cc1OC`, with “inactive”; and `Cc1cc(-n2nc3ccc(Cl)cc3n2)c(O)c(C(C)(C)C)c1`, with “inactive”; and `COc1nccnc1NS(=O)(=O)c1ccc(N)cc1`, with “inactive”. Still for that read-out and setting: then `C[C@@H]1CCC[C@H](C)N1`, with “inactive”.
